# LRH-1 inv ag – suppresses constitutive activity of human LRH-1. inhibition, % at 3.6 µM. actives 0.13% (n = 360,000). HEK293T StAR-luciferase reporter, LRH-1 transfected, 24 h. O00482;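 active = inhibition above the mean inhibition of all tested compounds plus 3 SD, cut at about 73% in these data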;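 note: 0% = DMSO wells and 100% = reporter-only cells lacking LRH-1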
# NCOA2 inhibitor – inhibits human steroid receptor coactivator 2; Q15596; HEK293 GAL4-SRC2 luciferase reporter, luminescence; inhibition, % at 9 µM; actives 0.17% (n = 370,000);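 active = inhibition above the mean inhibition of all tested compounds plus 3 SD, set per campaign, cut at about 52% in these data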;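 note: 0% = DMSO treated cells and 100% = cells given Gossypol at 36 µM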
# GalR3 antag – human GalR3 antagonism; O60755; HEK293 GalR3-CNG cAMP membrane potential fluorescence; galR3 body fused to GalR1 C-terminus; inhibition, % at 3 µM; actives 0.44% (n = 360,000); AID 651719;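 active = inhibition above the screen-wide average plus 3 SD, cut at about 13% in these data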;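 note: forskolin and galanin both at EC90 stimulate the cells; cAMP rise reported by CNG channel membrane potential dye signal; 0% = forskolin plus galanin with DMSO and 100% = forskolin alone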
# SRC1 inh – human NCOA1 inhibition. Q15788. HEK293 GAL4-SRC1 luciferase reporter, luminescence. inhibition, % at 3.6 µM. AID 588354. actives 0.12% (n = 360,000);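 active = inhibition above the campaign mean plus 3 SD, with each screening campaign given its own cutoff, cut at about 60% in these data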;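 note: 0% = DMSO treated cells and 100% = gossypol at 36 µM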
# NR2F2 inh – inhibitors of human COUP-TFII (NR2F2) | P24468 | HEK293T NGFI-A luciferase reporter, luminescence | inhibition, % at 8.6 µM | actives 0.7% (n = 370,000) | AID 686940;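 active = inhibition above a per-plate cutoff, mean inhibition of test wells between control levels plus 3 SD, cut at about 38% in these data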;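 note: cells cotransfected with COUP-TFII expression vector driving the NGFI-A reporter; 0% = median of COUP-TF2 test wells and 100% = reporter-only cells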
# Target sequence (P24468 whole entry, looked up): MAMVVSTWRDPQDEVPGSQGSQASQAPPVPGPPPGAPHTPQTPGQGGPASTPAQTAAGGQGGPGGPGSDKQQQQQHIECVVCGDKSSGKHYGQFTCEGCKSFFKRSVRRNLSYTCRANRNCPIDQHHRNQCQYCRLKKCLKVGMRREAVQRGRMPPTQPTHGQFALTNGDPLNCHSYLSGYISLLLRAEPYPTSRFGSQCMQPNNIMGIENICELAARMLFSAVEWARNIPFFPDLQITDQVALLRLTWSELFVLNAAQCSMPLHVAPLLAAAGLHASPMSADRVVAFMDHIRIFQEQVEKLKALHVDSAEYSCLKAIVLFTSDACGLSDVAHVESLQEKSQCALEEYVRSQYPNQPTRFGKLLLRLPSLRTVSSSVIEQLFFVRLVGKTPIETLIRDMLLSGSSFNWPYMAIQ
# NCOA3 inh – inhibits human SRC3 coactivator | HEK293 GAL4-SRC3 luciferase reporter, luminescence | inhibition, % at 3.6 µM | actives 0.17% (n = 360,000);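 active = inhibition above a per-campaign cutoff, the mean of all compounds plus 3 SD, cut at about 60% in these data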;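 note: 0% = DMSO-treated cells and 100% = gossypol-treated cells at 36 µM; higher means less SRC3-driven luciferase light from the GAL4 reporter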
# GalR3 antag conf – confirmation of human galanin receptor 3 antagonists. AID 652245. actives 59% (n = 1,600). shares compounds with GalR3 antag. inhibition, % at 3 µM. HEK293 GalR3 CNG cAMP biosensor, membrane potential fluorescence; galR3 fused to GalR1 carboxy tail; challenged with forskolin and galanin at EC90;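 active = inhibition above the primary screen's cutoff, the mean inhibition of all screened compounds plus 3 SD, cut at about 13% in these data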;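 note: 0% = forskolin plus galanin and 100% = forskolin alone with DMSO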
# HEK-CNG parental – parental cell agonism counter-screen for GalR3 antagonists. shares compounds with GalR3 antag. HEK293-CNG parental cells, cAMP membrane potential fluorescence; normalised: DMSO wells 0%, forskolin wells 100%. activation, % at 3 µM. actives 10% (n = 1,600). AID 652268; in the data active = activation above about 1.3%
# Numbers without * were called inactive; . = no result shown. The list is not random: actives were taken first. Their share in the collection is about 1.1%.
SMILES,LRH-1 inv ag,NCOA2 inhibitor,GalR3 antag,SRC1 inh,NR2F2 inh,NCOA3 inh,GalR3 antag conf,HEK-CNG parental
COc1cc(CCCN2C(=O)C(=O)NC[C@@H]2Cc2ccc(O)cc2)cc(OC)c1OC,1,12,16*,-10,1,-8,3,1
COc1ccc(C(=O)NC(=S)Nc2ccc(CN3CCCCC3)cc2)cc1Cl,-4,28,15*,-8,-6,14,7,9.7*
CC(C)(C)CCN1C[C@@H]2C(CNC(=O)c3cc(Cl)cc(Cl)c3)[C@@H]2C1 (stereo partly drawn),.,.,.,.,0,.,.,.
CCOc1ccc(NC(=O)CSc2nnc(-c3n[nH]c4c3CCC4)n2N)cc1,.,-20,.,.,-9,.,.,.
COc1cccc(NC(=S)N(CCCN2CCCC2)Cc2ccco2)c1,-24,-4,21*,-2,6,16,1,1
Cc1nc(N2N=C(c3ccc(Cl)cc3)CC2c2ccco2)sc1C(=O)N(C)C (stereo not drawn),-103,-3,21*,-52,2,-37,7,1
O=C(Nc1ccccc1)Nc1cc([N+](=O)[O-])ccc1F,-17,14,21*,-7,13,10,-3,-1
O=C(COCc1ccccc1)NC1CCCCN(Cc2cccc(Cl)c2)C1=O (stereo not drawn),.,-16,.,.,-3,.,.,.
CC(=O)c1c(N2CCCCC2)nc(=S)n(-c2ccccc2)c1C,-53,-54,.,-15,-32,-21,0,1
CC1Oc2ccccc2C=C1/C=N/Nc1ccc(C(=O)O)cc1 (stereo not drawn),-197,-24,14*,-103,-16,-137,14*,0
CC(C)(O)C#Cc1ccc(N2C(c3ccsc3)=Cc3ccc(F)cc3C2c2c[nH]c3ccc(C#N)cc23)cc1 (stereo not drawn),-4,-27,-6,.,-6,.,.,.
CC(=O)N1c2ccc(S(=O)(=O)N3CCCC(C(=O)Nc4ccc(C)cc4)C3)cc2CC1C (stereo not drawn),-6,5,1,2,-3,-6,.,.
c1ccc(-n2cnnc2SCc2cn3ccccc3n2)cc1,6,-10,54*,1,-3,-1,2,0
CS(=O)(=O)OC12CCCN(C1)/C(=C/c1ccc(Cl)cc1)C2 (stereo not drawn),.,-20,.,.,7,.,.,.
CCCCNC(=O)N(CC)c1c(N)n(Cc2ccccc2)c(=O)[nH]c1=O,-4,-15,13*,-22,-4,-11,3,0
COc1cc(C2c3c(-c4cc(Cl)c(C)cc4O)n[nH]c3C(=O)N2Cc2cccnc2)ccc1O (stereo not drawn),-25,-13,33*,-29,-5,6,24*,0
CC(C)c1ccc(OCCCN2CCC(C(O)(c3ccccc3)c3ccccc3)CC2)cc1,.,17,-7,.,12,.,.,.
N#Cc1c([N+](=O)[O-])cc([N+](=O)[O-])cc1S(=O)(=O)Cc1ccccc1,32,61*,64*,-8,6,-23,25*,-1
COc1cccc(/C=N/Nc2nccnc2Cl)c1O,32,5,-5,8,-60,44,.,.
CCN(CCO)CC1CCCC2CCCCC21 (stereo not drawn),11,-20,-7,.,1,.,.,.
O=C(CSc1nnc(COc2ccc(Cl)cc2)n1Cc1ccco1)Nc1ccc2c(c1)OCO2,.,4,.,.,21,.,.,.
Cc1nn(-c2ccccc2)c(Cl)c1/C=C(\CC(=O)O)c1nc2ccccc2s1,-9,28,13*,-15,14,-7,3,0
COc1ccccc1CNC(=O)c1cnn2c(C(F)F)cc(C)nc12,22,1,23*,-12,-2,8,35*,0
CCc1c(C)nc2ncnn2c1NCCc1ccccc1,6,-17,-5,14,24,0,.,.
Cc1cc(C(=O)COC(=O)c2ccc(O)cc2)c(C)n1CC1CCCO1 (stereo not drawn),-105,-44,12,-96,-12,-47,.,.
SMILES,LRH-1 inv ag,NCOA2 inhibitor,GalR3 antag,SRC1 inh,NR2F2 inh,NCOA3 inh,GalR3 antag conf,HEK-CNG parental
N=C1/C(=C\c2ccc(-c3cc(Cl)cc(Cl)c3)o2)C(=O)N=C2SC=C(c3ccccc3)N12,1,-7,13*,-12,-37,10,5,0
NC(=O)c1ccc(N=C2C(=O)Nc3ccc([N+](=O)[O-])cc32)cc1,-19,1,13*,6,-6,-17,.,.
COc1ccc(-c2nc(C#N)c(NCc3ccc(C)cc3)o2)cc1OC,-15,-17,23*,-34,-14,-20,20*,0
Cc1ccc2c(c1)-c1c(cnn1CC(=O)NCCc1ccccc1F)CO2,.,-1,.,.,8,.,.,.
Cc1ccc(N/C(N)=N/c2nc(C)cc(C)n2)cc1,7,-1,-10,-4,3,36,.,.
C[C@@H]1ON(C)[C@H]2C[C@H]3c4cc(-c5ccc6c(c5)OCO6)ccc4CCN3C[C@@H]12,.,3,-4,.,-2,.,.,.
Cn1c(SCC(=O)NC2CC2)nnc1-c1cccs1,4,1,14*,-2,-5,-11,7,0
CCC(=O)/C=C1/Sc2ccccc2N1CC,1,-23,-5,-8,-8,-1,.,.
Cc1ccc(S(=O)(=O)/N=C2/C=C(Sc3ncn[nH]3)C(=O)c3ccccc32)cc1,97*,.,.,91*,.,94*,.,.
COc1cc(-c2cnc3c(NC=O)cc(-c4ccccc4Cl)cn23)cc(OC)c1OC,43,8,19*,-32,-87,9,26*,1.6*
Nc1[nH]n2c(=O)c3c(nc2c1N=Nc1ccccc1)CCCC3,3,-31,61*,6,-1,-1,28*,0
COC(=O)C1=C(C)N(C)C(=NCc2cccc(C(F)(F)F)c2)NC1c1ccccc1 (stereo not drawn),.,-1,-8,.,-17,.,.,.
CC(C)Oc1ccc(C(=O)NC(=S)Nc2ccc(CN3CCOCC3)cc2)cc1,-4,9,-3,5,-5,2,.,.
COc1cc(C(=O)N/N=C/C2CC=CCC2)cc(OC)c1OC (stereo not drawn),21,-2,13*,-1,-76,12,1,0
COc1cc(/C=N/S(=O)(=O)c2ccccc2)cc(OC)c1O,0,-11,15*,-5,15,-18,-1,0
O=C(COc1cc(Cl)c(Cl)cc1Cl)Nc1cccc(O)c1,-192,-36,-10,-95,-31,-105,.,.
Nc1cc(S(=O)(=O)N2CCCCC2)ccc1N1CCOCC1,12,9,3,0,15,12,.,.

# Screens as filed in PubChem.
